# Source: PubChem BioAssay AID588342 (National Center for Advancing Translational Sciences (NCATS), 2011)
# Hit rate of the full screen: of about 360,000 compounds, about 25,000 (6.9%) were called active. A call without a number means that no potency is given here. Roughly 9% stayed inconclusive and do not appear here. This is one part of a sample in which actives are shown more often than they occur. The call rests on the fitted dose curve; in most records, active means well fitted inhibition curve with a large enough effect; inconclusive means small, poorly fitted or top-dose-only effect; inactive means flat fitted curve, though single readings scatter.
# Molecular target: Luciferin 4-monooxygenase (Photinus pyralis) (UniProt P08659)
# Assay: qHTS profiling assay for firefly luciferase inhibitor/activator using purifed enzyme and Km concentrations of substrates (counterscreen for miR-21 project); further: nearly all actives have a fitted effect of over 55% in size
# Settings: purified FLuc, luminescence inhibition; series mostly up to 57.5 µM
# Procedure, shortened: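 Biochemical qHTS of compounds, final roughly 60 µM downward over six points, against 10 nM purified firefly luciferase using Km concentrations of substrates (10 uM D-luciferin, 10 uM ATP) in Tris acetate pH 7.5 buffer; luminescence output.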
# Potency means the concentration at half of the fitted maximal effect.
# Chain of Luciferin 4-monooxygenase (Photinus pyralis) (P08659 whole entry, looked up): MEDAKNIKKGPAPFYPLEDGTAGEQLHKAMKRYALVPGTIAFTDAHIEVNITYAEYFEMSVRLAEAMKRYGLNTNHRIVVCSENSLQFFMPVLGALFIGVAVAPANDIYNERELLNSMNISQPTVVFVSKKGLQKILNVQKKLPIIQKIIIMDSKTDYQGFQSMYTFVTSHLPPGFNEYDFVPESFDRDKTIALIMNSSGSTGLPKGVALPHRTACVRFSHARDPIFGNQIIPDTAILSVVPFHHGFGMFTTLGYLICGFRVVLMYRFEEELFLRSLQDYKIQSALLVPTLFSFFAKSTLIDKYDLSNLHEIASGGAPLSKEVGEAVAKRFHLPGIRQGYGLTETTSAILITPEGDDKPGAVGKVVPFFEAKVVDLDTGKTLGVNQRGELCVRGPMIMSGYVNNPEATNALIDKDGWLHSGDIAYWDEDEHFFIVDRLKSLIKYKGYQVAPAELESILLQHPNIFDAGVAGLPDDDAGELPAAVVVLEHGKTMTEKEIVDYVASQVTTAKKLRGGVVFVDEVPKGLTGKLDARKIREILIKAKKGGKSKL
row,SMILES,Potency
1,CC1=C(C(=O)OCc2ccc(C)cc2)C(c2c(Cl)cccc2Cl)CC(=O)N1 (configuration not stated),inactive
2,CC1Cc2ccccc2N1S(=O)(=O)c1cccc(C(=O)NCC(c2ccco2)N2CCCC2)c1 (configuration not stated),inactive
3,COc1ccc2c(c1)CCc1c(C(=O)Nc3cc(C)ccc3O)noc1-2,inactive
4,CC(=O)Nc1ccccc1Sc1ccc2c3c(cccc13)C(=O)N(c1ccc(C)cc1)C2=O,inactive
5,COC(=O)C(NC(C)=O)(Nc1nc2c(s1)CCCC2)C(F)(F)F (configuration not stated),inactive
6,O=C(COC(=O)c1n[nH]c2ccccc12)NCc1ccccc1,inactive
7,COc1cccc(CNC(=O)COC(=O)CN2C(=O)NC3(CCCCC3C)C2=O)c1 (configuration not stated),inactive
8,CCOc1ccc(N2C(=O)CSC2=NC#N)cc1,inactive
9,COc1ccc(-c2noc(CCC(=O)N(C)c3ccccc3C)n2)cc1,inactive
10,Cc1ccsc1C(=O)NC1CCCCC1C (configuration not stated),inactive
11,COC(=O)c1cccc(C(=O)N2CCCC(Nc3ccc4c(c3)OCCO4)C2)c1 (configuration not stated),inactive
12,COc1ccccc1CN1CCC(CNC(=O)c2cnn(-c3cccc(Cl)c3)c2C2CCN(C(=O)OC(C)(C)C)CC2)CC1,inactive
13,Cc1nnc(N2CCC(C(=O)Nc3ccc(F)cc3)CC2)c2nn(-c3ccc(Cl)cc3)c(C)c12,inactive
14,Cc1ccc(C2c3[nH]c4ccccc4c3CCN2C(=O)c2cccc(C)c2)cc1 (configuration not stated),inactive
15,O=C(Nc1cccnc1)c1cccc(S(=O)(=O)N2CCCC2)c1,inactive
16,COc1ccc([C@H]2CC(=O)C=C(c3ccc(OC(F)(F)F)cc3)C2)cc1OC,inactive
17,CCC(C)N(C)C1CCN(C(=S)Nc2ccc(OC)cc2)CC1 (configuration not stated),inactive
18,CC(C)c1cc(C(N)=O)c(NC(=O)c2cccc(COc3ccc(Br)cc3)c2)s1,19 µM (active)
19,Cn1cc(-c2ccccc2)cc(C#N)c1=O,inactive
20,CCN(C(=O)COC(=O)CCOc1cccc(C)c1)c1c(N)n(Cc2ccccc2)c(=O)[nH]c1=O,inactive
21,CCN1CCN(c2ncc3c(n2)CC(c2ccccc2O)CC3=O)CC1 (configuration not stated),inactive
22,CCCCCn1c(=O)[nH]c2cc(C(=O)Nc3cc(C)cc(C)c3)ccc2c1=O,inactive

row,SMILES,Potency
1,O=C(NCc1cccnc1)C(=O)NCC(c1cccnc1)N1CCN(c2ccccc2)CC1 (configuration not stated),inactive
2,COCC(C)NS(=O)(=O)c1ccc(N2CCCCS2(=O)=O)cc1 (configuration not stated),inactive
3,Cc1ccc(S(=O)(=O)NCCC(=O)Nc2ccc(C)c(Cl)c2)cc1C,inactive
4,CCc1ccc(Oc2coc3cc(OC(=O)c4cc5ccccc5oc4=O)ccc3c2=O)cc1,inactive
5,COc1ccccc1CNC(=O)C(=O)NCC(c1ccco1)S(=O)(=O)c1ccc(F)cc1 (configuration not stated),inactive
6,COc1ccc2c(Cl)c(C(=O)NCc3ccco3)sc2c1,10.7 µM (active)
7,COc1ccc(-c2cc3ccc(OCc4nn[nH]n4)cc3oc2=O)cc1,1.69 µM (active)
8,CC(C)(C)OC(=O)N1CCC(c2c(C(=O)NCc3ccccn3)cnn2-c2ccc(F)cc2)CC1,inactive
9,O=C(Cc1ccccc1)Nc1ccc(NC(=O)c2cccnc2)cc1,inactive
10,Cc1nn(CC(=O)Nc2ccc(C#N)cc2)c(C)c1[N+](=O)[O-],inactive
11,COc1ccc2nc(C)cc(Nc3cccc(C(=O)O)c3)c2c1,inactive
12,CCCCCCSc1nsc(N)n1,26.9 µM (active)
13,O=C(COc1coc(CN2CCN(c3ccccc3)CC2)cc1=O)Nc1ccccc1F,inactive
14,Cc1cccc(N2CCN(C(=O)Cn3ncc4c5ccccc5n(C)c4c3=O)CC2C)c1 (configuration not stated),inactive
15,COc1ccccc1NC(=O)C1=C(C)Nc2ncnn2C1c1sccc1C (configuration not stated),inactive
16,Cc1cc(/C=C2/SC(=O)N(CC(=O)N3CCCC3)C2=O)ccc1N1CCOCC1,16.9 µM (active)
17,CC1=C(C(=O)OCC2CCCCC2)C(c2c(F)cccc2Cl)CC(=O)N1 (configuration not stated),inactive
18,COc1ccc(NC(=O)CSc2nc3ccccc3[nH]2)cc1,inactive
19,Cc1sc2ncnc(N3CCC(C(=O)Nc4ccc(F)cc4Cl)CC3)c2c1C,inactive
20,CCn1c2ccccc2c2cc(NC(=O)COc3ccc(C)cc3C)ccc21,inactive
21,Cc1cc(Br)ccc1SCC(=O)OCC(=O)NCc1ccc2c(c1)OCO2,inactive
22,C=CCC(Nc1ccccc1)c1cccc(OC)c1OC (configuration not stated),inactive

row,SMILES,Potency
1,CCN(Cc1ccccc1)S(=O)(=O)c1ccc2c(c1)CCCN2C(C)=O,inactive
2,NC(=O)CSc1nc2c(oc3ccccc32)c(=O)n1Cc1ccccc1,inactive
3,O=C(Nc1ccc(Oc2ccccc2)cc1)C1CCN(S(=O)(=O)c2ccc(Cl)cc2)CC1,inactive
4,O=C(Nc1ccccc1C(=O)O)c1ccc(N2C(=O)C3CC=CCC3C2=O)cc1 (configuration not stated),4.78 µM (active)
5,Cc1cccc(N2C(=O)c3ccc(C(=O)Nc4cccc(C(=O)O)c4)cc3C2=O)c1,1.51 µM (active)
6,Cc1ccccc1Nc1nc(N)nc(CSc2nnc3ccccn23)n1,inactive
7,CCOCCCNc1c(CC)c(C)c(C#N)c2nc3ccccc3n12,inactive
8,O=C(/C=C/NCc1ccc(F)cc1)c1ccccc1,16.9 µM (active)
9,Cc1ccc(S(=O)(=O)NCCC(=O)Nc2cccc(S(N)(=O)=O)c2)cc1C,inactive
10,COc1ccccc1NC(=O)C(C)OC(=O)CC1CCCC1 (configuration not stated),inactive
11,C/C=C/C=C/C(=O)O,inactive
12,CCC(C)NC(=O)CCCc1ccccc1 (configuration not stated),inactive
13,COC(=O)c1c(NC(=O)c2ccc(Cl)c(Cl)c2)sc2c1CCCC2,inactive
14,O=C(O)c1ccc2c(=O)n3c(nc2c1)/C(=C/c1ccc(Cl)c([N+](=O)[O-])c1)CC3,inactive
15,Cc1onc(C(=O)NN)c1-c1csc(COc2ccccc2)n1,inactive
16,O=C(/C=C/c1ccc(N2CCOCC2)cc1)c1ccccc1,0.953 µM (active)
17,CCOC(=O)c1c(C)[nH]c(C2=NNC(=NC(C)COC)SC2)c1C (configuration not stated),8.49 µM (active)
18,CSc1ccc(C#N)cc1NC(=O)c1ccc(Cl)cc1,inactive
19,CCn1c(/C=N/NC(=O)c2ccc(OC)cc2)nc2ccccc21,13.5 µM (active)
20,COc1ccc(-c2cc(NCc3ccc(F)cc3)n3cnnc3n2)cc1,inactive
21,Cc1ccc(NC(=S)NCc2ccccc2Cl)c(C)c1,inactive
22,COc1ccc(-c2c(C)nn3c(N4CCC(C(=O)NCCC(C)C)CC4)cc(C)nc23)cc1OC,inactive

row,SMILES,Potency
1,Cc1cccc(NC(=O)c2cccnc2Cl)n1,inactive
2,O=C(c1cc(COc2ccc(F)cc2F)on1)N1CCOCC1,16.9 µM (active)
3,CCOC(=O)NC(=O)CSc1nnc(SCCC(=O)O)s1,inactive
4,Cc1ccc(N(CC(=O)NCc2ccc(Cl)cc2)S(=O)(=O)N(C)C)cc1,inactive
5,O=S(=O)(O)Oc1c[nH]c2ccccc12,12 µM (active)
6,COc1ccc(NC(=O)COCc2cc(-c3ccco3)on2)cc1,inactive
7,Cc1ccc(OCC(=O)Nc2ccc(Cl)c(-c3nc4ccccc4[nH]3)c2)cc1C,inactive
8,CCC(=O)N1CCCc2ccccc21,inactive
9,CCCCn1c(CNC(=O)C23CC4CC(CC(C4)C2)C3)nnc1SCC(=O)Nc1ccc(C)cc1,inactive
10,O=C(c1ccc(F)cc1)N1CCC(n2nnc3ccccc32)CC1,2.69 µM (active)
11,O=C(N/N=C\c1ccc(Br)cc1)c1ccc(Cn2cccn2)o1,12 µM (active)
12,Cc1ccc(S(=O)(=O)N2CCN(C(=O)COC(=O)c3c(C)noc3C)CC2)c(C)c1,inactive
13,CC(C)c1nc2ccc(C(=O)O)cc2[nH]1,15.1 µM (active)
14,O=C(NCc1ccncc1)c1cccc(NS(=O)(=O)c2ccc(F)c(F)c2)c1,inactive
15,Cc1cc(NC(=O)c2ccco2)c(=O)n(Cc2c(F)cccc2Cl)c1,inactive
16,CC(C)CNC(=S)NC(=O)c1ccc(Cl)cc1,12 µM (active)
17,O=C(CN1CCN(c2ccccn2)CC1)N1CCc2ccccc21,inactive
18,Clc1ccccc1CSc1nncn2c1cc1occc12,inactive
19,COc1ccc(C2NC(=O)N(C)C3=C2C(=O)N(c2ccc(C(=O)O)cc2)C3)cc1 (configuration not stated),inactive
20,Cc1nc2c(c(C)nn2-c2ccccc2)c(C)c1CCC(=O)NCCc1ccc(Cl)cc1,inactive
21,COc1ccc(Cn2c(=O)c3oc4ccccc4c3n(CC(=O)Nc3ccc(F)cc3F)c2=O)cc1,inactive
22,O=C(CCc1nc(-c2ccccc2)no1)Nc1cccc(C(=O)NC2CC2)c1,inactive

row,SMILES,Potency
1,O=C(O)c1ccc(N/N=C/c2cn(-c3ccccc3)nc2-c2cccs2)cc1,0.107 µM (active)
2,Cc1ccc2oc(C(=O)Nc3ccc(S(=O)(=O)N4CCCCCC4)cc3)cc(=O)c2c1,inactive
3,Cc1ccc(C)c(OCCC(=O)Nc2cccc(S(=O)(=O)N3CCCC3)c2)c1,inactive
4,COc1ccc(CCC(=O)OCC(=O)Nc2ccc(C)c(S(=O)(=O)N(C)C)c2)cc1,inactive
5,O=C1c2ccccc2NC(c2ccc(-c3cccc(Cl)c3)o2)N1O (configuration not stated),10.7 µM (active)
6,CCOc1ccc(NC(=O)COc2ccc(C(=O)N3CCC(C(N)=O)CC3)cc2OC)cc1,inactive
7,CCOC(=O)c1c(C)[nH]c(CCC(=O)Nc2ccc(OC)c(OC)c2)c1C,inactive
8,O=C(CN1C(=O)CCn2nc(-c3ccccc3)cc21)NCc1ccccc1,inactive
9,O=C(CSC(=S)N1CCCCC1)c1c(F)cccc1F,2.13 µM (active)
10,COc1ccc(-c2csc(-c3c(N)c(C(=O)c4ccc(OC)c(OC)c4)n4ccccc34)n2)cc1,inactive
11,CC(C)CCNC(=O)c1ccc2c(Cl)c3c(nc2c1)CCC3,0.675 µM (active)
12,CN(C)c1ccc(C(CNS(=O)(=O)c2cc(F)ccc2F)N2CCOCC2)cc1 (configuration not stated),inactive
13,Cc1ccc(C(=O)OCC(=O)Nc2ccc(Cl)cn2)cc1S(=O)(=O)N1CCOCC1,inactive
14,CS(=O)(=O)Nc1ccc(C(=O)N2CCCC2)cc1,inactive
15,CSc1ccccc1C(=O)Nc1cccc(C(C)=O)c1,inactive
16,COc1ccc(C(=O)CSc2c(C(C)C)cnc3c2c(=O)n(C)c(=O)n3C)cc1,inactive
17,NC(=O)Cn1nc([N+](=O)[O-])nc1Oc1ccc(Br)cc1,inactive
18,CN1CCN(C(=O)C(=O)c2cn(CC(=O)N3CCCC3)c3ccccc23)CC1,inactive
19,Cc1cc2c(cc1C)C(c1cccc(OC(C)C)c1)CC(=O)N2 (configuration not stated),inactive
